Assay [1] in a line: antimalarial activity against Dd2 strain (AID 2302;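 active = growth inhibition above 50% at the single 2 µM test dose, taken to imply half-maximal potency below 2 µM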;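 note: 0% = DMSO untreated growth and 100% = chloroquine plus artemisinin killed control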). Conditions: P. falciparum Dd2 in RBCs, LDH growth readout, 72 h; at 2 µM; active compounds read high.
Assay [2] in a line: human hepatoma cell viability loss – ATP luminescence, cytotoxicity control for P. falciparum antimalarial project, primary screen (AID 2303;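 active = inhibition above 50%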;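 note: 0% = DMSO wells and 100% = digitonin-killed cells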). The following applies: HepG2 viability, 24-48 h, at 10 µM, active compounds read high.
For assay [3], the target named is L-lactate dehydrogenase (Plasmodium falciparum (isolate CDC / Honduras)) (UniProt Q27743). The assay is described as follows: PfLDH activity inhibition – cell lysate, 3D7 strain, counter-screen for P. falciparum growth inhibition project (AID 2304).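 Note: 0% = vehicle and 100% = reference inhibitor.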 Conditions: P. falciparum 3D7 crude extract, LDH APAD/NBT absorbance; at 2 µM; active compounds read high.
The nature of assay [4]: inhibition of 3D7 malaria parasite growth – strain 3D7 (AID 2306).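 Note: 0% = DMSO wells and 100% = chloroquine plus artemisinin control wells.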 The following applies: P. falciparum 3D7 erythrocytic growth, LDH absorbance, 72 h; at 2 µM; active compounds read high.
The target of assay [5] is Calcium-dependent protein kinase 1 (Plasmodium falciparum (isolate 3D7)) (UniProt P62344). Briefly: PfCDPK1 kinase inhibitors, biochemical, TCAMS library (AID 1159585; cut-off not given, nearly all actives have IC50 up to about 0.98 µM;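 note: inhibitors leave more ATP so luminescence rises with inhibition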). Conditions: recombinant PfCDPK1, Kinase-Glo ATP depletion luminescence. In general terms: Kinase-Glo reads ATP consumption through a luciferase reaction.
For assay [6], the target named is Plasmodium falciparum protein kinase 6 (PK6, PF3D7_1337100) (UniProt Q8IDW1). The assay is described as follows: PfPK6 kinase inhibitors, biochemical, TCAMS library (AID 1159586). The following applies: recombinant PfPK6, Kinase-Glo ATP depletion luminescence.
The target of assay [7] is Protein kinase 7 (PK7), Plasmodium falciparum 3D7 (PF3D7_0213400) (UniProt Q7YTF7). Briefly: inhibition of Plasmodium PK7 catalytic activity – biochemical, TCAMS antimalarial set, Kinase-Glo luminescence (AID 1159587). Conditions: recombinant PfPK7, Kinase-Glo ATP depletion luminescence.
Assay [8] addresses Calcium-dependent protein kinase 4 (Plasmodium falciparum (isolate 3D7)) (UniProt Q8IBS5). The assay is described as follows: PfCDPK4 kinase inhibitors, biochemical, TCAMS library (AID 1159588; cut-off not given, nearly all actives have IC50 up to about 0.91 µM). The following applies: recombinant PfCDPK4, Kinase-Glo ATP depletion luminescence.

Unmarked numbers belong to inactive results. For some of these results: Measured potencies and affinities stand elsewhere. Calls of active or inactive are those of the source. Unless noted, the rule behind the calls is not given here.

L-lactate dehydrogenase (Plasmodium falciparum (isolate CDC / Honduras)), sequence (Q27743 whole entry, looked up): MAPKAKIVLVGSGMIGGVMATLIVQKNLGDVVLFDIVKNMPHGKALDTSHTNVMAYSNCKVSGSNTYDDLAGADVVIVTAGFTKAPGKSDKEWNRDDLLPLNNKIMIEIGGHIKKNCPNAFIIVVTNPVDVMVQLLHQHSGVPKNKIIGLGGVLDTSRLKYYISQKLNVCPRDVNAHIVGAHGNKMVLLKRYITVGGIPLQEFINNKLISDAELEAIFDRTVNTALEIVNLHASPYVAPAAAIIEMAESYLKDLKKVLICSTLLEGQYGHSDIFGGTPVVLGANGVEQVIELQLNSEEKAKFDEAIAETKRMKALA
Calcium-dependent protein kinase 4 (Plasmodium falciparum (isolate 3D7)), sequence (Q8IBS5 whole entry, looked up): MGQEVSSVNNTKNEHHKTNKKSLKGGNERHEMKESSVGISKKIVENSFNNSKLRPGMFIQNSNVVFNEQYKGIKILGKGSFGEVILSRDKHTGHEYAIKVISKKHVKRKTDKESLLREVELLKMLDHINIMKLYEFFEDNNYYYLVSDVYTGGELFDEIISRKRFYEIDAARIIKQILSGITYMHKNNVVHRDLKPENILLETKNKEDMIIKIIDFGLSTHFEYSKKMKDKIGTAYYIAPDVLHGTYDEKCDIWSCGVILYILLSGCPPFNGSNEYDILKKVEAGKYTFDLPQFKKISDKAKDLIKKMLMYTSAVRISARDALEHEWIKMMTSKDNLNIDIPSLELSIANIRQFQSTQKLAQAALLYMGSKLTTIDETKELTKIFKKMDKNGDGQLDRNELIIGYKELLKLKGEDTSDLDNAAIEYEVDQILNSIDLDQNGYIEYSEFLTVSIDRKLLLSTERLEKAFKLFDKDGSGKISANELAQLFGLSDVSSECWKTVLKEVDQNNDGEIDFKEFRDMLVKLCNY
Protein kinase 7 (PK7), Plasmodium falciparum 3D7 (PF3D7_0213400), sequence (Q7YTF7 1-343): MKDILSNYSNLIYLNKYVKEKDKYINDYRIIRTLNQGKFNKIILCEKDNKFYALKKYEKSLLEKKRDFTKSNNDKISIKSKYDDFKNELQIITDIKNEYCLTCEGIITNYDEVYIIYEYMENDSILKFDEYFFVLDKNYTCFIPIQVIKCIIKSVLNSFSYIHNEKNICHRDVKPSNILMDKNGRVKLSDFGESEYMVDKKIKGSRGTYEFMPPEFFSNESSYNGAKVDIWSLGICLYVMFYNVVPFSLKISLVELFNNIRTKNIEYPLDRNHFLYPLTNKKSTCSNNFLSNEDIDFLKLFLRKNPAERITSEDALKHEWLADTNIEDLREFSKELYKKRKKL
Plasmodium falciparum protein kinase 6 (PK6, PF3D7_1337100), sequence (Q8IDW1 1-305): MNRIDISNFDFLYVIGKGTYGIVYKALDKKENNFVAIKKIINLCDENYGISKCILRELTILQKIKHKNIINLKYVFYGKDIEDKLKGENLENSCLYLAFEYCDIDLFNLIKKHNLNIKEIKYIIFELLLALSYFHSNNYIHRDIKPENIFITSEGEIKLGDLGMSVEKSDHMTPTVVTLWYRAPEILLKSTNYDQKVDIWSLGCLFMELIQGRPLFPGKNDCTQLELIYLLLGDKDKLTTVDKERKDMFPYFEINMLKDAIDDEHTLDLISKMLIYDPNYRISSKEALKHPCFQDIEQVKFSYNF
Calcium-dependent protein kinase 1 (Plasmodium falciparum (isolate 3D7)), sequence (P62344 whole entry, looked up): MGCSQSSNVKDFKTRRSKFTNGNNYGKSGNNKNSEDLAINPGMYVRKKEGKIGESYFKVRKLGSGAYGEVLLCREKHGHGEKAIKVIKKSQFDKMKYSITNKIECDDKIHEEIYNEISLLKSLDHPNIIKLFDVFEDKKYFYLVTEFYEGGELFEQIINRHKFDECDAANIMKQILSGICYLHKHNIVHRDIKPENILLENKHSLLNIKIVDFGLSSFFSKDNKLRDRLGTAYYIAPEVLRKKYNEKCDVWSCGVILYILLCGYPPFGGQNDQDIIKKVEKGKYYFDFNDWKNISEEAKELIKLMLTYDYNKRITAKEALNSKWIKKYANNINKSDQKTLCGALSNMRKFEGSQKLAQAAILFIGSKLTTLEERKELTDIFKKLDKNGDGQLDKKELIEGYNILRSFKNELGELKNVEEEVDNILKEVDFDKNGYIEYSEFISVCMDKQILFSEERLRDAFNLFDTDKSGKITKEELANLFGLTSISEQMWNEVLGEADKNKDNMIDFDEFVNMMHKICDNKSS

By inhibition is commonly meant the change of the read-out against control, counted positive when it falls. Turning to `CC(=O)Nc1nc(C(=O)Nc2ccc(-c3ccc(-c4nc5ccc(F)cc5[nH]4)cc3)cc2)cs1`, the growth inhibition in assay [1] was 33%; in assay [4], 100% (active). Moreover, the inhibition was 17% in assay [2] and -5% in assay [3]. The outcome in assay [5], in assay [6], in assay [7] and in assay [8] was inactive.

As for `CN(C)C(CNC(=O)c1cc(-c2ccncc2)c(-c2ccc(Cl)c(O)c2)o1)c1ccccc1` (stereo not given), the results for the growth inhibition in assay [1] and in assay [4] were 28% and 91% (active), respectively. Also, the results for the inhibition in assay [2] and in assay [3] were 28% and 0%, respectively. Besides, the result in assay [5], in assay [6], in assay [7] and in assay [8] was inactive.

Regarding `O=C1CSc2ccc(CNC3CCN(CCc4c(Cl)cnc5ccc(F)cc45)CC3)nc2N1`, the results for the growth inhibition in assay [1] and in assay [4] were 52% (active) and 98% (active), respectively. In addition, the inhibition in assay [2] was 21%; in assay [3] it was -2%. In addition, the result in assay [5], in assay [6], in assay [7] and in assay [8] was inactive.

In the case of `O=C(Nc1ccc(Cl)cc1)c1ccc(CN2CCCN(Cc3ccc(F)cc3)CC2)cc1`, the growth inhibition in assay [1] is 8%; in assay [4], 91% (active). For the same compound, the results for the inhibition in assay [2] and in assay [3] were 48% and 6%, respectively. In addition, the outcome in assay [5], in assay [6], in assay [7] and in assay [8] was inactive.

Turning to `CS(=O)(=O)NCCCNCc1cccc(-c2ccc(-c3nc4ccc(C(F)(F)F)cc4[nH]3)cc2)c1`, the growth inhibition is 85% (active) in assay [1] and 100% (active) in assay [4]. In addition, the inhibition in assay [2] was 17%; in assay [3], -4%. The outcome in assay [5], in assay [6], in assay [7] and in assay [8] was inactive.

As to `O=C(/C=C/c1ccc(Cl)c(Cl)c1)NCCCCCN1CCC(NC(=O)Nc2ccc(Br)cc2)CC1`, the growth inhibition is 7% in assay [1] and 101% (active) in assay [4]. The inhibition in assay [2] is 36%; in assay [3] it was -3%. Further, the result in assay [5], in assay [6], in assay [7] and in assay [8] was inactive.

For the compound `Cc1ccc(Nc2nccc(NCC(O)c3cccc(F)c3)n2)cc1` (stereo not given), the results for the growth inhibition in assay [1] and in assay [4] were 26% and 95% (active), respectively. In addition, the inhibition in assay [2] was 24%; in assay [3] it was -7%. Besides, the outcome in assay [5], in assay [6], in assay [7] and in assay [8] was inactive.

With `COc1ccc2nccc([C@@H](O)CN3CCC(NC(=O)C(c4cc5ccccc5o4)N4CCN(c5ccc(F)cc5)CC4)CC3)c2c1` (stereo not given in full), the growth inhibition in assay [1] is 98% (active); in assay [4], 100% (active). The inhibition in assay [2] was 15%; in assay [3] it was -1%. Also, the outcome in assay [5], in assay [6], in assay [7] and in assay [8] was inactive.

As to `CCCc1ccc(NC(=O)c2ccc(CN3CCCN(Cc4ccc(OC)cc4)CC3)cc2)cc1`, the values for the growth inhibition in assay [1] and in assay [4] were -4% and 81% (active), respectively. Moreover, the inhibition is 47% in assay [2] and 0% in assay [3]. For the same compound, the result in assay [5], in assay [6], in assay [7] and in assay [8] was inactive.

With `O=C(Nc1ccc(I)cc1)N1CCc2sccc2C1CN1CCCCC1` (stereo not given), the growth inhibition in assay [1] is 0%; in assay [4], 90% (active). Also, the inhibition in assay [2] is 33%; in assay [3] it was 6%. Further, the outcome in assay [5], in assay [6], in assay [7] and in assay [8] was inactive.

As to `CCOC(=O)c1c(CCc2ccc(C(F)(F)F)cc2)nc2c(c1-c1ccc(C(=O)N[C@@H](C)c3ccncc3)cc1)C(=O)N1CCC[C@@H]21`, the figures for the growth inhibition in assay [1] and in assay [4] were 68% (active) and 85% (active), respectively. The inhibition in assay [2] is -3%; in assay [3], -2%. Further, the result in assay [5], in assay [6], in assay [7] and in assay [8] was inactive.

In the case of `Cc1ccc(O)cc1Nc1ccnc2cc(-c3nccs3)ccc12`, the growth inhibition is 83% (active) in assay [1] and 102% (active) in assay [4]. The inhibition is 63% (active) in assay [2] and 2% in assay [3]. Besides, the outcome in assay [5], in assay [6], in assay [7] and in assay [8] was inactive.

As to `CC(CON1C(N)=NC(N)=NC1(C)C)c1ccc(Cl)cc1Cl` (stereo not given), the growth inhibition is 95% (active) in assay [1] and 97% (active) in assay [4]. For the same compound, the inhibition in assay [2] was 64% (active); in assay [3], 0%. Also, the outcome in assay [5], in assay [6], in assay [7] and in assay [8] was inactive.

As to `COc1ccc(Nc2nc(N3CCCC3)c3ccccc3n2)cc1`, the growth inhibition in assay [1] is 98% (active); in assay [4], 102% (active). The inhibition in assay [2] is 40%; in assay [3], 2%. Moreover, the result in assay [5], in assay [6], in assay [7] and in assay [8] was inactive.

Turning to `CC(CN1CCN(C)CC1)C(=O)Nc1ccc(-c2csc(-c3nc4ccccc4[nH]3)c2)cc1` (stereo not given), the growth inhibition in assay [1] was 26%; in assay [4], 93% (active). The results for the inhibition in assay [2] and in assay [3] were 15% and -4%, respectively. For the same compound, the outcome in assay [5], in assay [6], in assay [7] and in assay [8] was inactive.

Consider `CCCCCC(C)C(C)c1cc(OC(N)=O)c2c(c1)OC(C)(C)C=C2c1ccncc1` (stereo not given), for which the growth inhibition in assay [1] is -1%; in assay [4], 96% (active). For the same compound, the inhibition in assay [2] is 81% (active); in assay [3] it was 0%. In addition, the result in assay [5], in assay [6], in assay [7] and in assay [8] was inactive.

Regarding `CN(C)c1cc(NC(=O)Nc2ccccc2)c2ccccc2n1`, the growth inhibition is 98% (active) in assay [1] and 101% (active) in assay [4]. The inhibition in assay [2] is 11%; in assay [3], -5%. The outcome in assay [5], in assay [6], in assay [7] and in assay [8] was inactive.

For the compound `O=C(Nc1cccc(C(F)(F)F)c1)c1cccc(S(=O)(=O)NC2CCCN(CC3CCCCC3)C2)c1` (stereo not given), the values for the growth inhibition in assay [1] and in assay [4] were 15% and 97% (active), respectively. The inhibition in assay [2] is 18%; in assay [3] it was 1%. Moreover, the result in assay [5], in assay [6], in assay [7] and in assay [8] was inactive.

With `Cc1ccccc1Nc1nc(NCCCO)c2ccccc2n1`, the growth inhibition is 50% (active) in assay [1] and 83% (active) in assay [4]. Also, the figures for the inhibition in assay [2] and in assay [3] were -1% and -5%, respectively. The outcome in assay [5], in assay [6], in assay [7] and in assay [8] was inactive.

On to `Cc1cccc2[nH]c(-c3cccc(-c4ccc(NC(=O)C(C)(C)c5ccccn5)cc4)c3)nc12`, for which the growth inhibition in assay [1] is 4%; in assay [4] it was 97% (active). In addition, the inhibition in assay [2] is -3%; in assay [3] it was -1%. Also, the outcome in assay [5], in assay [6], in assay [7] and in assay [8] was inactive.

These data come from PubChem BioAssay.
